Experimental findings from PubChem BioAssay (NCATS) are described below.

Molecules are shown by their SMILES. Results filed as inconclusive are left out. Entries that show only a call come without a potency. Unmarked numbers belong to inactive results. Active and inactive are the calls of the source. Calls come from the whole dose curve; as a rule, active = well fitted activation curve with a large enough effect; inconclusive = small, poorly fitted or top-dose-only effect; inactive = flat fitted curve, though single readings scatter.

The test is described as follows: Primary redox qHTS assay for identification of artifact compounds. (AID 1845223). Conditions: Amplex Red/HRP redox cycling with DTT, fluorescence; series mostly up to 53.8 µM. The gist of the method: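 Amplex Red (25 uM) and HRP (250 mU/mL) in HBSS, with compounds for 15 min, then 250 uM DTT for 30 min, room temperature, dark. Fluorescence 525/598 nm read; normalized to DMSO and 10 uM DA3003; Hill fit.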
A general note: In qHTS, concentration-response curves come from the screen itself.

`Clc1cccc(COc2cncc(N3CCNCC3)n2)c1`: the Potency entry was “inactive”. In the case of `Cc1[nH]c2ccccc2c1CCNCc1ccc(/C=C/C(=O)NO)cc1`, the Potency entry is “inactive”. Turning to `C=C1CC(=O)C2OC2(C)CC2OC(=O)C(=C)C2C(O)C1OC(=O)/C(C)=C\C` (centres undefined), the Potency result is “inactive”. `NS(=O)(=O)c1ccc(N2CCN(CC[C@@H]3OCCc4ccccc43)CC2)cc1`: the Potency result was “inactive”. Turning to `CN1CC2CN(c3ccc4oc5ccccc5c(=O)c4c3)CC2C1` (centres undefined), the Potency entry was “inactive”.

For the compound `C=C1CO[C@@]2(O[C@H]3CC4C5CC=C6C[C@@H](O)C[C@@H](O[C@@H]7OC[C@H](O)[C@H](O[C@@H]8OC[C@@H](O)[C@H](O)[C@H]8O)[C@H]7O[C@@H]7O[C@@H](C)[C@H](OC(C)=O)[C@@H](OC(C)=O)[C@H]7OC(C)=O)[C@]6(C)C5CC[C@]4(C)[C@@H]3[C@@H]2C)[C@@H](O)[C@H]1OC1OC(C)C(O)C(O)C1O` (some centres undefined), the redox activity (% of DA3003) was 7.69% [at 11.5 µM]. On to `O=C(N[C@H](Cc1cscn1)C(=O)N[C@@H](CC1CCCCC1)[C@@H](O)[C@@H](O)C1CC1)c1nc2ccccc2[nH]1`, for which the Potency result was “inactive”. In the case of `C=C1CC2OC(=O)C(COC)C2C(OC(=O)/C(C)=C\C)CC2(C)OC1=CC2=O` (centres undefined), the Potency entry was “inactive”. `CC1CCC(=O)CC(SCC(O)C(=O)O)CCC(=O)O1` (centres undefined): the Potency entry is “inactive”. For `C/C=C(\C)C(=O)O[C@H]1C=C(CO)C(=O)[C@H](OC(C)=O)[C@H]1C(C)C`, the Potency entry was “inactive”. As to `CCc1ccc(-c2nc(CSCC(=O)NCCc3ccccc3)c(C)o2)cc1`, the Potency entry is “inactive”. In the case of `C[C@@H]1O[C@@H](O[C@H]2[C@H](OC(=O)[C@]34CCC(C)(C)C[C@H]3C3=CCC5[C@@]6(C)C[C@H](O)[C@H](O[C@@H]7O[C@H](CO)[C@@H](O)[C@H](O)[C@H]7O)[C@](CO)(C(=O)O)C6CC[C@@]5(C)[C@]3(C)C[C@H]4O)OC[C@H](O)[C@@H]2O)[C@H](O)[C@H](O)[C@H]1O[C@@H]1OC[C@@H](O)[C@H](O[C@@H]2OC[C@](O)(CO)[C@H]2O)[C@H]1O` (some centres undefined), the redox activity (% of DA3003) was 8.49% [at 11.5 µM]. Regarding `CC(C)C[C@@H]1NC(=O)[C@@H](Cc2ccccc2)NC(=O)C(CCCCCC(=O)C2CO2)NC(=O)[C@@H]2CCCCN2C1=O` (some centres undefined), the Potency entry is “inactive”. In the case of `Nc1nc(O)c(C2=C3C(=Nc4ccccc43)C(=O)NCC2)[nH]1`, the Potency entry is “inactive”.

Take `CCCc1ccc(OCC(=O)N(Cc2nc(-c3cccnc3)no2)C(C)C)cc1`: the Potency entry is “inactive”. For `O=c1cc(OCc2ccc(F)cc2)ccn1-c1ccc(OCCN2CCCC2)cc1`, the Potency result was “inactive”. On to `CC(C)(C)NC(=O)[C@H]1CC[C@H]2[C@@H]3CC[C@H]4NC(=O)CC[C@]4(C)[C@H]3CC[C@]12C`, for which the Potency result was “inactive”.

Consider `O=C(Nc1ccccc1Cl)c1cnc2ccc(C3CCNCC3)cn12`, for which the Potency entry was “inactive”. For the compound `CCOc1ccc(S(=O)(=O)N2CCCCCC2)c2ccccc12`, the Potency entry was “inactive”. Turning to `COC(=O)/C=C/C=C/C(=O)OC1C=C2COC(=O)C2(O)C2(C)CCCC(C)(C)C12` (centres undefined), the Potency result was “inactive”. On the same count and under the same terms, then `COC(=O)c1cc(Br)cnc1N1CCC(NC2CCCCC2)C(O)C1` (centres undefined), with “inactive”. `CCn1c2ccccc2c2cc(Nc3ccnc(NCCCN4CCOCC4)n3)ccc21`: the Potency result was “inactive”. As for `N#Cc1ccc(COc2ccc(-c3cccc4nc(NC(=O)C5CC5)nn34)cc2)cn1`, the Potency result is “inactive”. On to `C=C1C(=O)O[C@@H]2[C@H]3C(C)=CC(=O)C3=C(C)[C@@H](OC(=O)/C(C)=C\C)[C@H](O)[C@@H]12`, for which the Potency result was “inactive”. On the same count and under the same terms, as for `C#Cc1cccc(Nc2nc3cc(C(=O)O)ccc3c3cncnc23)c1`, the entry is “inactive”; as for `C/C(=C\CO[C@@H]1O[C@H](CO[C@H]2OC[C@](O)(CO)[C@H]2O)[C@@H](O)[C@H](O)[C@H]1O)C(C)(C)O`, “inactive”; as for `COc1cc2ncnc(Oc3ccc(CC(=O)Nc4cnn(C(C)C)c4)cc3)c2cc1OC`, “inactive”. On to `C=CC(=O)N1CCCC(n2nc(-c3ccc(Oc4ccccc4)cc3)c3c(N)ncnc32)C1` (centres undefined), for which the Potency entry was “inactive”. For `O=C(c1ccc(Cl)cc1)N1CCN(c2ccnc3cc(Cl)ccc23)CC1`, the Potency result was “inactive”.

Consider `COC1=CC(=O)O/C1=C(/OC)[C@@H]1O[C@H]1c1ccccc1`, for which the Potency entry was “inactive”.

Take `COc1cc(O)c2c(c1)C1OC1C[C@H](O)[C@H](O)C(=O)/C=C\C[C@H](C)OC2=O` (some centres undefined): the Potency result is “inactive”. As for `CN(C)CCOC(C)(c1ccccc1)c1ccc(Cl)cc1` (centres undefined), the Potency result is “inactive”. For the compound `CC(C)S(=O)(=O)NC[C@@H]1CC(c2ccc(N3CCCC3)c(F)c2)=NO1`, the Potency result was “inactive”.

For `CS(=O)(=O)Nc1ccc2oc3c(OC(F)F)ccc(C(=O)Nc4c(Cl)cncc4Cl)c3c2c1`, the Potency result is “inactive”.
